From PubChem
Only some compounds are listed: those with a hit (about 17% of all), similar ones and a draw of the others.
TDP1 cell CPT: DT40-hTDP1 cell growth loss with CPT; Potency, µM (highest dose often 46.2 µM), inactives show top-dose activity change, negative = growth inhibition, most hits filed as inhibitors; chicken DT40 Tdp1-/-;hTDP1 cells + 20 nM CPT, ATP luminescence, 48 h; 420,000 tested, 12% active; further: on the % scale 0 is the no-effect control and ±100 the full control effect; nearly all actives have a fitted effect of over 55% in size
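Chicken DT40 Tdp1-/- cells stably complemented with human TDP1 were seeded at 400 cells/well in medium containing 20 nM camptothecin, exposed to pin-transferred compounds, and grown at 37 °C for at least 48 hr. Viability was read as ATP luminescence.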
TDP1 cell noCPT: qHTS for Inhibitors of human tyrosyl-DNA phosphodiesterase 1 (TDP1): qHTS in cells in absence of CPT. 420,000 tested, 15% active. DT40 Tdp1-/- hTDP1 cells, no CPT, ATP luminescence, 48 h. Potency, µM (doses to about 46.2 µM), for inactives: at the top dose activity change, negative = growth inhibition, most hits filed as inhibitors; further: on the % scale 0 is the no-effect control and ±100 the full control effect; nearly all actives have a fitted effect of over 55% in size
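Seeded 400 DT40-hTDP1 cells/well (vehicle DMSO, no 20 nM CPT); pinned compounds; ≥48 hr at 37 °C; CellTiter-Glo luminescence as viability measure.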
HT1080 IDH1KD tx: kills HT-1080 cells with IDH1 knockdown; HT-1080 IDH1 knockdown viability, ATP luminescence, 48 h; Potency, µM (titrated, usually from 46.1 µM), inactives show at the top dose activity, negative = toxicity, actives largely listed as cytotoxic; 360,000 tested, 2% active; AID 686971;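 further: 0% = DMSO wells and -100% = cell-free medium wells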
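Using the IDH1-knockdown HT-1080 line run in the same batch and compound series as the NT line, viability after 48 h at 37 °C was determined by CellTiter-Glo luminescence and expressed as % activity.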
TGFb SMAD3 inh: blocks TGF-b signaling. HepG2 CAGA-GFP TGF-b/SMAD3 reporter, GFP fluorescence, 18 h; TGF-beta stimulated, 500 pg/mL final. 410,000 tested, 1.2% active. Potency, µM (series often up to 46.1 µM), for inactives: at the highest dose activity, negative = inhibition, hits mostly inhibitors. AID 588855; further: on the % scale 0 is the no-effect control and ±100 the full control effect; nearly all actives have a fitted effect of over 65% in size
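Using HEPG2 CAGA-GFP reporter cells at 1000 cells/well, we pinned test compounds, stimulated with recombinant TGF-beta (500 pg/mL final) and measured total well GFP after 18 h.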
HT1080-NT tox: kills 2HG-producing HT-1080-NT fibrosarcoma cells; AID 686970; 360,000 tested, 1.6% active; Potency, µM (series often up to 46.1 µM), for the others: at the top dose activity, negative = less viability, usual class: cytotoxic; HT-1080-NT fibrosarcoma viability, CellTiter-Glo ATP luminescence, 48 h;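 further: NT is the 2HG producing partner of a matched IDH1 knockdown line; 0% = DMSO-treated cells and -100% = media-only wells without cells; nearly all actives have a fitted effect of over 55% in size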
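Compounds were tested in concentration-response format on HT-1080-NT cells for 48 hours at 37 degrees C. Cell viability came from CellTiter-Glo luminescence; curves were classified by r2, response magnitude and activity.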
HepG2 tox: kills HepG2 cells in TGF-b inhibitor counter-screen. Potency, µM (top dose mostly 46.1 µM), without a hit: at the top dose activity change, negative = cytotoxicity, actives largely listed as cytotoxic. HepG2 CAGA-GFP viability, ATP luminescence, 18 h. 410,000 tested, 0.76% active. AID 588856
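HepG2 CAGA-GFP cells (1000/well, DMEM with 1% FBS) received compound, then TGF-beta at 500 pg/mL final, and were incubated 18 hours at 37 degrees C. Viability was read by CellTiter-Glo luminescence. Media-only wells were set as complete cell-killing and DMSO as no toxicity.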
* marks the source's active call; other numbers are inactive results; ? = inconclusive; nt = no result given; ! = not active in a repeat; [ ] = dose if it differs, or a comment. The call rests on the fitted dose curve; in most records, active means well fitted curve in the direction sought with a large enough effect; inconclusive means small, poorly fitted or top-dose-only effect, or another doubt; inactive means no such curve, though single readings can be large; an effect the other way counts as inactive or inconclusive. Potency means the concentration at half of the fitted maximal effect.

SMILES	TDP1 cell CPT	TDP1 cell noCPT	HT1080 IDH1KD tx	TGFb SMAD3 inh	HT1080-NT tox	HepG2 tox
COc1ccc2oc(C(=O)OC(C)C(=O)N3C(C)CCCC3C)c(C)c2c1 (stereo unspecified)	?	20.6µM*	-16.2%	12.3%	0.0%	-3.5%
COc1cc2c(cc1OC)CN(CCC(=O)c1ccc(Br)cc1)CC2	3.66µM*	1.64µM*	23.1µM*	?	25.9µM*	-27.0%
CC(OC(=O)c1ccncc1)C(=O)Nc1cc(S(=O)(=O)N2CCCCC2)ccc1Cl (stereo unspecified)	-5.5%	?	-3.1%	0.8%	-3.9%	1.0%
CCOC(=O)c1sc(NC(=O)CSc2nnc(Cc3ccccc3)o2)c(C#N)c1C	11.6µM*	16.4µM*	-4.0%[9.24 µM]	-9.9%	7.7%	3.8%
COc1ccc(S(=O)(=O)N2CCCOC2CNC(=O)C(=O)NCc2ccccn2)cc1 (stereo unspecified)	-3.2%	-24.9%	7.1%	3.1%	-0.2%	-20.2%
O=C(Nc1ccc2c(c1)OCCO2)C(c1ccc(C(F)(F)F)cc1)n1c(=O)c(-c2cc3ccccc3[nH]2)nc2ccccc21 (stereo unspecified)	?	?	16.4µM*	nt	?	nt
Cc1ccc(S(=O)(=O)c2nnn3c2nc(NCCCN2CCCC2=O)c2ccccc23)cc1C	?	-14.0%	?	0.4%	?	-15.3%
CN(CC(=O)Nc1ccccc1Cl)C(=O)c1cc2c(s1)CCCCC2	?	16.4µM*	-17.4%	17.3%	-15.5%	10.8%
COC(=O)c1ccc(N2CCN(C(C)=O)CC2)c(NC(=O)COc2ccccc2C)c1	-28.0%	-23.4%	-19.5%	9.8%	-25.4%	-7.0%
O=C(NC1CCCCC1)C(c1ccc2ncccc2c1)N(Cc1ccc2c(c1)OCO2)C(=O)c1cccs1 (stereo unspecified)	18.4µM*	?	?	-29.8%	?	-30.3%
COc1ccc(C(=O)CNc2ccc(C)cc2C)cc1	-12.2%	?	2.9%	-8.1%	-15.6%	-14.6%
CCOC(=O)c1ccccc1NC(=O)COC(=O)Cc1ccccc1F	7.1%	-8.5%	4.5%	-6.1%	-0.3%	-1.3%
CN(C)CCNC(=O)c1cccc2c(-c3ccc(F)c(F)c3)coc12	?	?	?	11.5%	?	-46.7%
Cc1ccc(N(O)C(C)(C)C)cc1	23.1µM*	16.4µM*	20.9%	-9.9%	6.2%	8.2%
COC(=O)c1c(NC(=O)c2nc3ccccc3s2)sc2c1CC(C)(C)NC2(C)C	23.1µM*	20.6µM*	6.9%	-13.0%	-10.3%	-42.6%
N#CC1(NC(=O)COC(=O)C2CCN(S(=O)(=O)c3ccc4c(c3)OCCO4)CC2)CCCCC1	-0.4%	18.4%	2.4%	-5.2%	-1.7%	-12.0%
Brc1cccc(-c2nn(-c3ccccc3)c3c2cnc2cc4c(cc23)OCO4)c1	-0.6%	-3.7%	nt	0.0%	nt	-4.1%
CSCCC(NS(=O)(=O)c1ccc2c(c1)oc(=O)n2C)C(=O)N1CCN(c2cc(Cl)ccc2C)CC1 (stereo unspecified)	?	14.6µM*	nt	0.0%	nt	-4.2%
O=C(C(=O)N1CCCc2ccccc21)N1CCCc2ccccc21	6.5%	?	16.6%	?	-7.4%	-4.8%
COc1ccc(CNC(=O)[C@H](C)NC(=O)C2CCN(S(=O)(=O)c3ccccc3)CC2)cc1	-14.5%	-2.7%	6.1%	12.8%	-0.3%	-0.7%
COc1ccccc1-c1oc2ccccc2c1-c1ccc2c(c1)OCO2	?	?	5.9%	1.9%	?	-34.3%
COc1cc(OC)cc(-c2sc3ccc(OC)cc3c2C#CC(C)(C)O)c1	-15.2%	-12.3%	?	?	-17.0%	-28.2%
COCCNc1c(-c2ccc(O)cc2)nc2ccc(Cl)cn12	32.6µM*	-100.7%	2.3%	-27.5%	4.0%	-23.4%
O=C(Nc1ccccc1)Nc1ccc(C(=O)N2CCCC2)cc1	20.6µM*	11.6µM*	11.6µM*	25.6%	?	-62.5%
CCCCc1ccc(C(=O)Nc2ccc3nc(N4CCN(CC)CC4)cc(C)c3c2)cc1	3.66µM*	2.91µM*	nt	-0.9%	nt	-35.0%
SMILES	TDP1 cell CPT	TDP1 cell noCPT	HT1080 IDH1KD tx	TGFb SMAD3 inh	HT1080-NT tox	HepG2 tox
COCc1cc(C)nc(SCc2ccc(Br)cc2)c1C#N	18.0%	?	-1.2%	0.0%	7.2%	-64.3%
COc1ccc(NC(=O)C2CCN(c3nc(-c4ccc(OC)c(OC)c4)no3)CC2)cc1Cl	4.11µM*	?	nt	6.9%	nt	-2.6%
NC(=O)[C@@H]1CCCN1C(=O)c1cc(NC(=O)c2ccccc2)cc2ncn(C3CCCC3)c12	-16.7%	-15.4%	nt	nt	nt	nt
COc1cc2c(C(=O)N3CCN(c4ccccc4)CC3)c(C)oc2cc1Br	?	18.4µM*	?	-18.5%	?	-82.6%
Cc1ccc(C)c(C(Nc2ccccc2)c2ccc3ccc(C)nc3c2O)c1 (stereo unspecified)	20.6µM*	18.4µM*	?	nt	?	nt
CC(C)CCOC(=O)C1C(c2ccccc2)C(C(=O)O)C1c1ccccc1 (stereo unspecified)	1.4%	0.6%	3.66µM*	-4.0%	7.31µM*	-1.4%
CC1(C(=O)NS(=O)(=O)Cc2cccc(Cl)c2)CCN1C(=O)C1CCCCC1 (stereo unspecified)	-15.0%	-5.3%	5.8%	5.1%	14.4%	0.8%
Cc1nn(C)cc1/C=C/C(=O)c1ccc(O)cc1	0.9%	?	1.6%	-5.6%	5.9%	-19.6%
COc1ccccc1OCCCSc1nc(-c2ccc(C(C)(C)C)cc2)nc2cc(=O)[nH]n12	-100.5%	?	nt	?	nt	-114.1%
CSc1nc(COC(=O)NC(C)C)c(COC(=O)NC(C)C)n1Cc1ccccc1	9.2µM*	13µM*	5.1%	1.2%	17.8%	6.8%
Cc1cc(C)c2nc(SCC(=O)N3CC(=O)Nc4ccccc43)c(C#N)cc2c1	1.3µM*	1.3µM*	0.92µM*	?	?	3.6%
CC(C)(C)Cc1c(-c2ccc(Br)cc2)nc2ccc(Cl)cn12	20.6µM*	?	?	?	?	-71.7%
CC(=O)C1=C(O)C(=O)N(c2ccc(Br)cc2)C1c1ccccc1[N+](=O)[O-] (stereo unspecified)	-3.3%	-3.6%	-1.9%	4.9%	-11.8%	34.9%
C=CCS/C(=N\n1cnc2ccccc2c1=O)N(CC)CC	?	18.4µM*	8.9%	-2.4%	2.5%	-0.3%
COc1cc(NC(=O)CCc2c(C)noc2C)c(C(=O)O)cc1OC	0.3%	-23.3%	-1.3%	-0.4%	5.4%	-1.0%
CCOc1cc(/C=C/C(=O)O)ccc1OCc1ccccc1	-5.7%	5.6%	-17.1%	0.0%	-15.6%	3.1%
